Experimental findings from PubChem BioAssay (EPA / NIEHS) are described below.

Assay [1] in a line: APR_HepG2_CellCycleArrest_24hr: Apredica 24-hour HepG2 Assay for Cell Cycle Arrest (AID 2282905).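 Note: cell cycle arrest scored as ratio of 2N to 4N nuclear DNA content.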 The following applies: imaging, actives raise or lower the signal. The method in brief:
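Step one: dose HepG2 with test compounds, 0.39–200 uM, 0.5% DMSO, 24 hr. Step two: fix, permeabilize, stain nuclei with Hoechst 33342. Step three: image six fields per well at 20x, quantify DNA content, fit bidirectionally relative to DMSO.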

Assay [2] can be described thus: APR_HepG2_NuclearSize_24hr: Apredica 24-hour HepG2 Assay for Nuclear Size (AID 2282907). The settings on record: high-content imaging, actives raise or lower the signal. Summed up:
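After fixation and permeabilization, 24-hr-treated HepG2 cells were stained with Hoechst 33342 and imaged on an ArrayScan (20x). Doses spanned 0.39–200 uM in duplicate. Nuclear diameter changes in either direction were fitted relative to 0.5% DMSO controls.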

The nature of assay [3]: APR_HepG2_CellLoss_24hr: Apredica 24-hour HepG2 Assay for Cell Loss (AID 2282908).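 For AC50: fit in both directions so a hit may be cell loss or gain.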 The following applies: high-content imaging. Summed up: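 Duplicate wells received compound at ten concentrations (0.39–200 uM; final DMSO 0.5% v/v). After fixation with formaldehyde, nuclei stained with Hoechst 33342 were imaged at 20x. Loss or gain of cell count was fitted relative to DMSO controls.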

A short description of assay [4]: APR_HepG2_MicrotubuleCSK_24hr: Apredica 24-hour HepG2 Assay for Microtubule CSK Stabilty (AID 2282909). The following applies: HepG2 microtubule cytoskeleton imaging, actives raise or lower the signal. Summed up: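 Microtubule stability is scored from tubulin immunofluorescence in fixed HepG2 cells imaged at 20x. Cells receive ten compound concentrations up to 200 uM for 24 h; taxol and DMSO serve as positive and negative controls.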

A short description of assay [5]: APR_HepG2_MitoticArrest_24hr: Apredica 24-hour HepG2 Assay for Mitotic Arrest (AID 2282910). The settings on record: high-content imaging, actives raise or lower the signal. Summed up: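 Treatment lasted 24 hr in the human HepG2 line at 0.39–200 uM, solvent held at 0.5% DMSO. Fixed cells were stained with Hoechst 33342 and anti-phospho-histone H3, imaged at 20x, and analysed by gain- or loss-of-signal fitting against DMSO.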

A short description of assay [6]: APR_HepG2_MitoMembPot_24hr: Apredica 24-hour HepG2 Assay for Mitochondrial Membrane Potential (AID 2282911). The following applies: imaging, actives raise or lower the signal. Summed up:
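Mitochondrial membrane potential imaged via MitoTracker Red CMXRos (250 nM, 30 min pre-fixation) in fixed HepG2 cells with Hoechst nuclear identification. Ten concentrations 0.39–200 uM, 24 h treatment, 0.5% DMSO; CCCP as positive control.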

Assay [7] in a line: APR_HepG2_MitoMass_24hr: Apredica 24-hour HepG2 Assay for Mitochondrial Mass (AID 2282912). The following applies: high-content imaging, actives raise or lower the signal. Summed up: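 Readout: fluorescence of MitoTracker Red CMXRos (250 nM, added 30 min pre-fixation) in fixed HepG2 cells imaged by HCS. Exposure lasted 24 hr at 0.39–200 uM; increases and decreases were both fitted relative to DMSO.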

The nature of assay [8]: APR_HepG2_p53Act_24hr: Apredica 24-hour HepG2 Assay for p53 Activation (AID 2282913).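 Note: p53 protein immunofluorescence averaged per cell in HepG2 with Hoechst nuclei.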 The settings on record: high-content imaging, actives raise or lower the signal. The method in brief: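 Fluorescence imaging of formaldehyde-fixed HepG2 cells labelled for p53 and with Hoechst, 24 h after dosing (0.39–200 uM, duplicate wells, 0.5% v/v DMSO). Signal fitted in both directions relative to DMSO.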

Assay [9] in a line: APR_HepG2_CellLoss_72hr: Apredica 72-hour HepG2 Assay for Cell Loss (AID 2282915). The following applies: high-content imaging. The method in brief:
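HepG2 cells were exposed for 72 hr to compounds at 0.39–200 uM (ten concentrations, duplicate) in 0.5% v/v final DMSO. Nuclei were stained with Hoechst 33342 after 3.7% formaldehyde fixation, imaged at 20x, and counted; fits bidirectional versus DMSO.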

Activity calls are given as the source filed them. Rule for the calls: active = hit-call score of the fitted dose curve at least 0.9, where 1 is the maximum; inactive = score below 0.9.

For the compound `Clc1ccccc1C(c1ccccc1)(c1ccccc1)n1ccnc1`, the compound was classed as inactive in assay [1], in assay [6], in [7] and in assay [8]. The AC50 in assay [2] was 72.3 µM (active); in assay [3], 20.3 µM (active); in assay [4] it was 30.7 µM (active); in [5] it was 31.6 µM (active); in assay [9], 18.9 µM (active).
Turning to `Cc1ccc2oc(CN(Cc3ccccc3)C(=O)Nc3c(F)cc(F)cc3F)c(-c3ccc(Cl)cc3)c2c1`, the outcome in [1], in assay [2], in assay [3], in [4], in assay [5] and in [6] was inactive. The result in assay [7], in assay [8] and in assay [9] was inactive.
As to `c1ccc2ccccc2c1`, the call in [1], in [2], in assay [3], in assay [4], in assay [5] and in assay [6] was inactive. Further, the compound was called inactive in [7] and in assay [8]. Besides, the AC50 in [9] is 0.0736 µM (active).
As for `CN1C(=O)CC[C@H]1c1cccnc1`, the compound was classed as inactive in assay [1], in assay [2], in [3], in assay [4], in [5] and in assay [6]. Further, the call in assay [7], in assay [8] and in assay [9] was inactive.
Turning to `CCCCCCCCCCCO`, the compound was classed as inactive in [1], in assay [2], in assay [4] and in assay [7]. Also, the AC50 in [3] was 103 µM (active); in [5], 104 µM (active); in assay [6] it was 110 µM (active); in assay [8], 107 µM (active); in assay [9], 107 µM (active).
For `OC12N=C(c3ccccc3)SC1Cc1cc(Cl)ccc12` (stereo not given), the outcome in [1], in assay [2], in [3], in [4], in [5] and in assay [6] was inactive. Besides, the compound was classed as inactive in assay [7] and in assay [8]. Moreover, the AC50 in assay [9] is 67.5 µM (active).
`CCCOC(=O)c1cc(O)c(O)c(O)c1`: the compound was called inactive in assay [1], in assay [2], in assay [3], in [4], in assay [5] and in [6]. Further, the outcome in [7] was inactive. Also, the AC50 in assay [8] was 38.1 µM (active); in assay [9], 8.44 µM (active).
Turning to `CC(C)(O)c1ccc(CNC(=O)c2cccnc2Oc2ccc3nonc3c2)cc1`, the outcome in assay [1], in assay [2], in assay [3], in assay [4], in assay [5] and in assay [6] was inactive. Further, the result in assay [7], in assay [8] and in [9] was inactive.
As to `C[C@]12CC[C@@H]3c4ccc(O)cc4CC[C@H]3[C@@H]1CC[C@H]2O`, the compound was called inactive in assay [1] and in assay [7]. In addition, the half-maximal activity concentration (AC50) in [2] is 105 µM (active); in assay [3], 68.1 µM (active); in [4], 100 µM (active); in [5] it was 97.1 µM (active); in assay [6], 16.8 µM (active); in assay [8] it was 54.6 µM (active). In assay [9], the AC50 was 75.6 µM (active).
Regarding `CCCCCCCCCCCC[N+](C)(C)C`, the AC50 in [1] is 59 µM (active); in assay [3] it was 75.6 µM (active); in assay [5], 50.2 µM (active); in assay [7], 180 µM (active); in [8], 49.5 µM (active); in assay [9], 41.7 µM (active). In addition, the compound was called inactive in [2], in assay [4] and in assay [6].
As for `Cc1c2ccccc2c(C)c2c1ccc1ccccc12`, the AC50 in assay [1] is 44.6 µM (active); in assay [2] it was 77.3 µM (active); in assay [3] it was 56.1 µM (active); in assay [4], 74.5 µM (active); in assay [5], 49.3 µM (active); in assay [6], 95.7 µM (active). Also, the AC50 in assay [8] was 0.069 µM (active); in [9], 40.3 µM (active). Further, the outcome in assay [7] was inactive.
In the case of `Cc1cc(F)ccc1-c1cc(N2CC[C@@H](O)[C@H]2CO)ncc1N(C)C(=O)C(C)(C)c1cc(C(F)(F)F)cc(C(F)(F)F)c1`, the call in assay [1], in assay [2], in [3], in assay [4], in assay [5] and in assay [6] was inactive. Also, the compound was classed as inactive in assay [7]. Also, the values for the AC50 in assay [8] and in assay [9] were 94 µM (active) and 64.7 µM (active), respectively.
With `O=C1O[C@H]([C@@H](O)CO)C(O)=C1O`, the result in [1], in assay [2], in assay [3], in assay [4], in [5] and in assay [6] was inactive. For the same compound, the compound was classed as inactive in [7] and in assay [8]. The concentration at half-maximal activity (AC50) in assay [9] was 16.1 µM (active).
In the case of `Cc1oc2c(NC(=O)c3c(Cl)cccc3Cl)cccc2c1C(C)(C)O`, the outcome in [1], in assay [2], in [3], in assay [4], in assay [5] and in [6] was inactive. Further, the compound was classed as inactive in [7], in assay [8] and in [9].
`CCO[Si](CCCNC(N)=O)(OCC)OCC`: the call in assay [1], in assay [2], in [3], in assay [4], in assay [5] and in assay [6] was inactive. Further, the compound was classed as inactive in assay [7], in assay [8] and in assay [9].
As for `CCN(Cc1cccnc1)C(=O)c1cccc(Cl)c1[C@]1(C)C(=O)N(Cc2ccc(OC)cc2OC)c2ccc(Cl)cc21`, the result in assay [1], in assay [2], in assay [3], in [4], in assay [5] and in assay [7] was inactive. The result in [8] was inactive. Moreover, the half-maximal activity concentration (AC50) was 50.3 µM (active) in [6] and 14.4 µM (active) in [9].
As to `Oc1ccccc1`, the compound was called inactive in assay [1], in assay [2], in assay [3], in assay [4], in assay [5] and in [6]. Further, the call in assay [7], in [8] and in [9] was inactive.
In the case of `Clc1cc(Cl)c2c(c1)N=C1CCCCCN1C2`, the call in [1], in assay [2], in assay [3], in assay [4], in [5] and in [7] was inactive. For the same compound, the result in assay [8] and in [9] was inactive. For the same compound, in assay [6], the AC50 was 0.0248 µM (active).
With `O=C=NCCCCCCN=C=O`, the compound was classed as inactive in assay [1], in [2], in assay [3], in [4], in assay [5] and in assay [6]. The compound was called inactive in assay [7], in [8] and in [9].
Take `CC[C@@H]1C[C@H](N(Cc2cc(C(F)(F)F)cc(C(F)(F)F)c2)C(C)=O)c2cc(C(F)(F)F)ccc2N1C(=O)OC(C)C`: the call in [1], in assay [2], in assay [3], in [4], in assay [5] and in assay [7] was inactive. In addition, the compound was called inactive in assay [8] and in assay [9]. Also, the AC50 in assay [6] was 0.0358 µM (active).
